Inconclusive results are not listed. Activity calls are given as the source filed them. Calls follow the shape of the dose curve; as a rule, active = well fitted curve in the direction sought with a large enough effect; inconclusive = small, poorly fitted or top-dose-only effect, or another doubt; inactive = no such curve, though single readings can be large; an effect the other way counts as inactive or inconclusive.
How the values were obtained:
[1] = system: HaCat; experiment: Cytotoxic Profiling of Annotated Libraries Using Quantitative High-Throughput Screening (AID 1296008); details: Five cell lines viability, CellTiter-Glo ATP luminescence, 48-72 h; max response: stronger effect = lower value; also: nearly all actives have a fitted effect of over 60% in size
Summary of the method: (§1)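 Cytotoxicity was measured as CellTiter-Glo ATP luminescence, read after 10 min at room temperature. Compound treatment of the cells lasted 48 or 72 hr at 37 degrees Celsius in a qHTS format.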

[2] = system: KB-3-1; experiment: as above; details: Five cell lines viability, CellTiter-Glo ATP luminescence, 48-72 h; max response: stronger effect = lower value
Summary of the method: as §1

[3] = system: NIH3T3; experiment: as above; details: Five cell lines viability, CellTiter-Glo ATP luminescence, 48-72 h; max response: stronger effect = lower value
Summary of the method: as §1

[4] = system: C33A; experiment: Primary qHTS to identify gynecologic anti-cancer compounds using libraries of approved drugs and bioactive compounds (AID 1345084); details: Gynecologic cancer cell panel viability, ATPlite luminescence, 48 h; series mostly up to 57.5 µM; also: nearly all actives have a fitted effect of over 55% in size
Summary of the method: (§2)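 In this quantitative HTS, cell killing is estimated from loss of ATP-dependent luciferase light. Cells see five compound concentrations over a 48 h exposure.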

[5] = system: HeLa; experiment: as above; details: Gynecologic cancer cell panel viability, ATPlite luminescence, 48 h; series mostly up to 57.5 µM
Summary of the method: as §2

[6] = system: Hek293T; experiment: as above; details: Gynecologic cancer cell panel viability, ATPlite luminescence, 48 h, control line for the selectivity index; series mostly up to 57.5 µM
Summary of the method: as §2

[7] = system: JEG-3; experiment: as above; details: Gynecologic cancer cell panel viability, ATPlite luminescence, 48 h; series mostly up to 57.5 µM
Summary of the method: as §2

[8] = system: CAOV3; experiment: as above; details: Gynecologic cancer cell panel viability, ATPlite luminescence, 48 h; series mostly up to 57.5 µM
Summary of the method: as §2

[9] = system: OV90; experiment: as above; details: Gynecologic cancer cell panel viability, ATPlite luminescence, 48 h; series mostly up to 57.5 µM
Summary of the method: as §2

[10] = system: CASKI; experiment: as above; details: Gynecologic cancer cell panel viability, ATPlite luminescence, 48 h; series mostly up to 57.5 µM
Summary of the method: as §2

[11] = system: Es-2; experiment: as above; details: Gynecologic cancer cell panel viability, ATPlite luminescence, 48 h; series mostly up to 57.5 µM
Summary of the method: as §2
% is scaled to controls: 0 for no effect and ±100 for the full control effect; potency is read from the fitted curve at half-maximal effect.

CCCCNc1ncc2c(-c3ccc(CN4CCN(C)CC4)cc3)cn(C3CCC(O)CC3)c2n1 (centres undefined)
inactive: Potency [4] | Potency [6] | Potency [7]
active: Potency [1] 0.92 µM | Potency [2] 1.03 µM | Potency [3] 1.3 µM | Potency [5] 1.78 µM

Cc1cc(OCc2nnc(SC3CCCC3)n2-c2cccnc2)ccc1-c1ccc(S(C)(=O)=O)cc1
active: Potency [1] 4.61 µM | Potency [2] 1.46 µM | Potency [3] 10.3 µM | Potency [8] 31.6 µM | Potency [5] 31.6 µM | Potency [9] 1.78 µM

CC(C)c1cc(CNc2nc(Nc3cc(C4CC4)[nH]n3)cc(N3CCN(C)CC3)n2)on1
active: Potency [1] 2.31 µM | Potency [2] 0.146 µM | Potency [3] 0.461 µM | Potency [8] 0.282 µM | Potency [10] 2.82 µM | Potency [11] 7.94 µM | Potency [5] 0.251 µM | Potency [6] 2 µM | Potency [9] 3.16 µM

C[C@@H]1O[C@@H](O[C@H]2[C@H](O[C@H]3[C@H](O[C@H]4CC[C@@]5(C)C(CC[C@]6(C)C5CC=C5[C@@H]7CC(C)(C)CC[C@]7(C(=O)O[C@@H]7O[C@H](CO)[C@@H](O[C@@H]8O[C@@H](C)[C@H](O)[C@@H](O)[C@H]8O)[C@H](O)[C@H]7O)CC[C@]56C)C4(C)C)OC[C@H](O)[C@@H]3O)O[C@H](CO)[C@@H](O)[C@@H]2O)[C@H](O)[C@H](O)[C@H]1O (some centres undefined)
inactive: max response [1] 4.4% | outcome [2] | max response [3] 0.585% | activity change, negative = cytotoxicity [4] -22.7% [at 6.55 µM] | activity change, negative = cytotoxicity [11] -47.2% [at 6.55 µM] | activity change, negative = cytotoxicity [9] -0.139% [at 6.55 µM]

CCC(CC)C(=O)Nc1sc2c(c1C#N)CCC(C(C)(C)CC)C2 (centres undefined)
inactive: max response [1] 1.75% | max response [2] -9.22% | max response [3] 3.55% | Potency [4] | Potency [10] | Potency [11] | Potency [5] | Potency [7] | Potency [9]

Cc1cc(Nc2ncc3cc(-c4c(Cl)cccc4Cl)c(=O)n(C)c3n2)ccc1F
active: Potency [1] 5.8 µM | Potency [2] 2.59 µM | Potency [3] 1.46 µM | Potency [8] 3.16 µM | Potency [11] 7.94 µM | Potency [5] 3.55 µM

O=C1N=C(N2CCOCC2)CN1c1ccc(Cl)cc1
inactive: max response [1] -30.2% | max response [2] 2.82% | max response [3] -0.0852% | Potency [8] | Potency [10] | Potency [11] | Potency [5] | Potency [6] | Potency [7] | Potency [9]

CC[C@H](C)[C@H](NC(=O)[C@H]([C@@H](C)CC)N(C)C(C)=O)C(=O)N[C@H](C(=O)N[C@@H](CC(C)C)C(=O)[C@@]1(C)CO1)[C@@H](C)O
active: Potency [1] 0.0366 µM | Potency [2] 0.0326 µM | Potency [3] 0.058 µM | Potency [4] 0.1 µM | Potency [5] 0.1 µM
inactive: Potency [7]

COc1cc2c(cc1O)CC[C@H]1[C@@H]2CC[C@]2(C)[C@H](O)CC[C@@H]12
inactive: Potency [8] | Potency [9]
active: Potency [1] 0.58 µM | Potency [2] 1.64 µM | Potency [3] 0.82 µM | Potency [11] 3.98 µM | Potency [5] 3.16 µM

C[C@@H]1COCCN1c1cc(C2(S(C)(=O)=O)CC2)nc(-c2cccc3[nH]ccc23)n1
active: Potency [1] 5.8 µM | Potency [2] 2.59 µM | Potency [3] 2.06 µM | Potency [4] 4.47 µM | Potency [11] 3.16 µM | Potency [6] 7.94 µM | Potency [7] 7.08 µM

COc1cc(N2CCC(N3CCN(C)CC3)CC2)ccc1Nc1ncc(Cl)c(-c2c[nH]c3ccccc23)n1
inactive: Potency [11]
active: Potency [1] 3.66 µM | Potency [2] 4.61 µM | Potency [3] 1.46 µM | Potency [8] 11.2 µM | Potency [10] 8.91 µM | Potency [5] 8.91 µM | Potency [9] 15.8 µM

CN1c2ccccc2C(=O)N2CCC3c4ccccc4NC3C21 (centres undefined)
active: Potency [1] 2.02 µM | Potency [2] 3.6 µM | Potency [3] 7.18 µM | Potency [6] 5.62 µM | Potency [7] 3.98 µM
inactive: Potency [4] | Potency [9]

NC[C@@](O)(c1ccc(Cl)cc1)c1ccc(-c2cn[nH]c2)cc1
active: Potency [1] 8.2 µM | Potency [2] 11.6 µM | Potency [3] 5.17 µM | Potency [4] 22.4 µM | Potency [10] 28.2 µM | Potency [5] 25.1 µM | Potency [6] 28.2 µM

COc1cc(N2CCOCC2)ccc1Nc1ncc(Cl)c(Nc2ccccc2NS(C)(=O)=O)n1
active: Potency [1] 4.61 µM | Potency [2] 2.31 µM | Potency [3] 6.51 µM | Potency [8] 3.55 µM | Potency [10] 8.91 µM | Potency [5] 3.16 µM

CN(c1ccccc1CNc1nc(Nc2ccc3c(c2)CC(=O)N3)ncc1C(F)(F)F)S(C)(=O)=O
active: Potency [1] 8.2 µM | Potency [2] 6.51 µM | Potency [3] 5.8 µM | Potency [4] 6.31 µM | Potency [11] 20 µM | Potency [5] 15.8 µM | Potency [9] 8.91 µM

COc1ccc(CCC(=O)c2c(O)cc(O)cc2O[C@@H]2O[C@H](CO)[C@@H](O)[C@H](O)[C@H]2O)cc1
inactive: max response [1] -11.7% | max response [2] 8.59% | max response [3] -8.41% | Potency [4] | Potency [10] | Potency [5] | Potency [7] | Potency [9]

CC(C)(C)c1ccc(S(=O)(=O)NCc2ccc(C(=O)Nc3cccnc3)cc2)cc1
active: Potency [1] 6.51 µM | Potency [2] 0.731 µM | Potency [3] 3.66 µM | Potency [4] 7.94 µM | Potency [11] 3.55 µM | Potency [5] 1.78 µM | Potency [7] 2.24 µM | Potency [9] 3.98 µM
